This note sets out measurements from PubChem BioAssay (NCATS).

Assay [1] has as its target Glutathione peroxidase 1 (Homo sapiens) (UniProt P07203). The assay is described as follows: Primary qHTS Assay for Inhibitors of Recombinant Selenoprotein Glutathione Peroxidase 1 (GPX1) (AID 1845191). Further: nearly all actives have a fitted effect of over 65% in size. On activity, negative = inhibition: on the % scale 0 is the no-effect control and ±100 the full control effect. The method in brief: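 GR-coupled assay: compounds preincubated 30 min at room temperature with GPX1, then reaction started with CHP; final 10 nM GPX1, 1 mM GSH, 0.5 mM CHP, 0.5 mM NADPH, 100 nM GR, 0.01% BSA, pH 7.5 Tris buffer. NADPH fluorescence (340/450 nm) read at 0 and 15 min.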
(In general: qHTS replaces the single test concentration by a dilution series.)

Assay [2] concerns the target Phospholipid hydroperoxide glutathione peroxidase GPX4 (Homo sapiens) (UniProt P36969). As to the kind of experiment: Primary qHTS Assay for Inhibitors of Recombinant Selenoprotein Glutathione Peroxidase 4 (GPX4) (AID 1845192). Further: nearly all actives have a fitted effect of over 65% in size. On activity change, negative = inhibition: series mostly up to about 50 µM; on the % scale 0 is the no-effect control and ±100 the full control effect. In a few lines:
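GR-coupled assay: recombinant GPX4 preincubated 30 min with compound at room temperature; final 200 nM GPX4, 1 mM GSH, 0.5 mM cumene hydroperoxide, 0.5 mM NADPH, 100 nM GR, 0.01% BSA, pH 7.5 Tris. NADPH fluorescence (340/450 nm) read at 0 and 15 min.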

The target in assay [3] is Luciferin 4-monooxygenase (Photinus pyralis) (UniProt P08659). As to the kind of experiment: Primary firefly luciferase (FLuc) qHTS assay for identification of artifact compounds. (AID 1845220). Further: nearly all actives have a fitted effect of over 60% in size.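 On activity change, negative = inhibition: series mostly up to about 54 µM; plate controls were DMSO vehicle for no effect and no enzyme for full effect.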 The method in brief: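 Enzymatic FLuc inhibition assay: compounds pre-exposed to luciferin/ATP (10 uM each) for 15 min, then purified P. pyralis enzyme at 10 nM added. Read-out: luminescence at 5 min.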

A short description of assay [4]: Primary fluorescence-based thiol-reactive (MSTI) qHTS assay for identification of artifact compounds. (AID 1845221). Further: nearly all actives have a fitted effect of over 65% in size. Further: potency means the concentration at half of the fitted maximal effect.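 On activity change, negative = thiol reactive: series mostly up to about 54 µM; thiol-reactive compounds lower the probe fluorescence signal.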 In a few lines:
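One-hour, room-temperature, dark incubation of compound with 4 uM MSTI in PBS (pH 7.4, 2% DMSO) precedes a fluorescence read at 525 nm excitation, 598 nm emission; Hill-equation fitting yields concentration-response values.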

In assay [5] the test system is Nanoluciferase (engineered Oplophorus gracilirostris luciferase). The assay is described as follows: Primary Nanoluciferase (NLuc) qHTS assay for identification of artifact compounds. (AID 1845222).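 Further: NLuc secreted into diluted conditioned medium of S16 cells; series mostly up to about 54 µM; 0% = DMSO and -100% = no enzyme.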 In a few lines: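 S16 cell supernatant NLuc, 1:55; cpds qHTS; 15 min RT dark; Nano-Glo substrate 1:100, 5 min; luminescence; Hill fit of % inhibition.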
Assay [6] can be described thus: Primary redox qHTS assay for identification of artifact compounds. (AID 1845223).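 Further: 0% = DMSO and 100% = reference compound.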 The method in brief:
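Amplex Red (25 uM) and HRP (250 mU/mL) in HBSS, with compounds for 15 min, then 250 uM DTT for 30 min, room temperature, dark. Fluorescence 525/598 nm read; normalized to DMSO and 10 uM DA3003; Hill fit.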

A number with no mark means an inactive call. Inconclusive results are not listed. The source made the active and inactive calls. The call rests on the fitted dose curve; in most records, active means well fitted curve in the direction sought with a large enough effect; inconclusive means small, poorly fitted or top-dose-only effect, or another doubt; inactive means no such curve, though single readings can be large; an effect the other way counts as inactive or inconclusive.

Chain of Phospholipid hydroperoxide glutathione peroxidase GPX4 (Homo sapiens) (P36969 whole entry, looked up): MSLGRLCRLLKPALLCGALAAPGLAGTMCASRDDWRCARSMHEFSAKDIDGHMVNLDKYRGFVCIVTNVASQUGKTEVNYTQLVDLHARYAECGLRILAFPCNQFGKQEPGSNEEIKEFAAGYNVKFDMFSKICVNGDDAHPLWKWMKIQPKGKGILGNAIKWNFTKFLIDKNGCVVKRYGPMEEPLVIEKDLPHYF
Chain of Glutathione peroxidase 1 (Homo sapiens) (P07203 whole entry, looked up): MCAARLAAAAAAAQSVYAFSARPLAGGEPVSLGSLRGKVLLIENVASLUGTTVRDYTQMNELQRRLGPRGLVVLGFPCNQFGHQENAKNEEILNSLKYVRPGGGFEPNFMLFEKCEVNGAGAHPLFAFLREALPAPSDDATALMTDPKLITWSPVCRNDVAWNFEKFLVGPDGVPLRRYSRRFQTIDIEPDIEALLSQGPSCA

As for `COC(=O)/C=C/c1ccc(O[C@@H]2O[C@H](CO)[C@@H](O)[C@H](O)[C@H]2O)cc1`, the Potency result in assay [1], in assay [2], in assay [3], in assay [4], in assay [5] and in assay [6] was “inactive” in each case.
With `C=C1C(OC(C)=O)[C@@]23CCC4[C@](C)(C(=O)O)CCC[C@@]4(C)[C@]2(O)CC[C@H]1C3` (some centres undefined), the Potency result in assay [1], in assay [2], in assay [3], in assay [4], in assay [5] and in assay [6] was “inactive” throughout.
Take `CO[C@H]1c2cc(C(C)C)c(O)c(O)c2[C@@]23CCCC(C)(C)C2[C@@H]1OC3=O` (some centres undefined): the Potency result in assay [1], in assay [2], in assay [3] and in assay [5] was “inactive” each time. For the same compound, the Potency in assay [4] was 1.47 µM (active).
As for `C[C@@H]1O[C@@H](O[C@H]2[C@H](O)[C@@H](O[C@@H]3O[C@H](CO)[C@H](O)[C@H](O)[C@H]3O)[C@H](O[C@H]3CC[C@@]4(C)C(CC[C@]5(C)C4CC=C4[C@@H]6CC(C)(C)CC[C@]6(C(=O)O[C@@H]6O[C@H](CO)[C@@H](O)[C@H](O)[C@H]6O)CC[C@]45C)C3(C)C)O[C@@H]2C(=O)O)[C@H](O)[C@H](O)[C@H]1O` (some centres undefined), the Potency result in assay [1] and in assay [2] was “inactive” in each case. Besides, the outcome in assay [3] was “inactive [at 11.6 µM]”. Moreover, the activity change, negative = thiol reactive in assay [4] is 349% [at 11.5 µM]. For the same compound, in assay [5], the activity, negative = inhibition was 2.46% [at 11.6 µM].
For `CSC(=O)OCC1=C[C@@H]2OC(=O)C3=CO[C@@H](O[C@@H]4O[C@H](CO)[C@@H](O)[C@H](O)[C@H]4O)[C@H]1[C@@H]32`, the Potency result in assay [1], in assay [2], in assay [3], in assay [5] and in assay [6] was “inactive” throughout. In addition, in assay [4], the Potency is 6.53 µM (active).
Take `COc1ccc(CCC(=O)c2c(O)cc(O[C@@H]3O[C@H](CO)[C@@H](O)[C@H](O)[C@H]3O[C@@H]3O[C@@H](C)[C@H](O)[C@@H](O)[C@H]3O)cc2O)cc1O`: the Potency result in assay [1], in assay [2], in assay [3], in assay [4] and in assay [5] was “inactive” in each case.
`COc1cc(C(=O)OCC2=CCC3C(C(=O)O)=COC(O[C@@H]4O[C@H](CO)[C@@H](O)[C@H](O)[C@H]4O)C23)ccc1O` (some centres undefined): the Potency entry in assay [1], in assay [2], in assay [3] and in assay [5] was “inactive” each time. Also, the Potency in assay [4] was 11.6 µM (active).
On to `C/C=C1/CC2C(=O)Nc3cc(O)c(OC)cc3C(=O)N2C1` (centres undefined), for which the Potency result in assay [1], in assay [2], in assay [3] and in assay [5] was “inactive” throughout. For the same compound, the Potency in assay [4] was 13.1 µM (active).
With `CCOc1ncc(S(=O)(=O)N2CCN(CC)CC2)cc1-c1nc2c(CC)n(CCOC)nc2c(=O)[nH]1`, the Potency result in assay [1], in assay [2], in assay [3], in assay [4] and in assay [5] was “inactive” throughout.
For the compound `COC(=O)c1ccccc1O[C@@H]1O[C@H](CO[C@@H]2OC[C@@H](O)[C@H](O)[C@H]2O)[C@@H](O)[C@H](O)[C@H]1O`, the Potency result in assay [1], in assay [2], in assay [3], in assay [5] and in assay [6] was “inactive” each time. Moreover, the Potency in assay [4] was 5.19 µM (active).
Take `CC(C)(C)NS(=O)(=O)c1ccc(-c2ccc3[nH]nc(N)c3c2)cc1`: the Potency result in assay [1], in assay [2], in assay [3], in assay [5] and in assay [6] was “inactive” throughout. For the same compound, in assay [4], the Potency is 7.52 µM (active).
With `CC(=O)OC(C)(C)/C=C/C(=O)[C@](C)(O)C1[C@H](O)C[C@@]2(C)[C@@H]3CC=C4[C@@H](C[C@H](O[C@@H]5O[C@H](CO)[C@@H](O)[C@H](O)[C@H]5O)C(=O)C4(C)C)[C@]3(C)C(=O)C[C@]12C` (some centres undefined), the Potency result in assay [1], in assay [2], in assay [3], in assay [4], in assay [5] and in assay [6] was “inactive” throughout.
In the case of `CC(=O)OCC1OC(OC2COC(OC3COC(OC4C(OC5C(CO)OC(OC6CCC7(C)C(CCC8(C)C7CC=C7C9CC(C)(C)CCC9(C(=O)OC9OC(CO)C(O)C(O)C9OC9OCC(OC%10OCC(O)(CO)C%10O)C(O)C9O)C(O)CC78C)C6(C)C)C(O)C5O)OCC(O)C4O)C(O)C3O)C(O)C2O)C(OC(=O)/C=C/c2ccccc2)C(O)C1OC(C)=O` (centres undefined), the Potency result in assay [1] and in assay [2] was “inactive” throughout. The activity change, negative = inhibition in assay [3] was 4.52% [at 6.45 µM]. Besides, the activity change, negative = thiol reactive in assay [4] is 153% [at 6.41 µM]. In assay [5], the activity, negative = inhibition was 4.35% [at 6.45 µM].
For the compound `C[C@@H]1O[C@@H](O[C@H]2[C@H](O[C@H]3[C@H](O[C@H]4CC[C@@]5(C)C(CC[C@]6(C)C5CC=C5[C@@H]7CC(C)(C)CC(=O)[C@]7(C)CC[C@]56C)[C@@]4(C)CO)O[C@H](C(=O)O)[C@@H](O)[C@@H]3O)O[C@H](CO)[C@H](O)[C@@H]2O)[C@H](O)[C@H](O)[C@H]1O` (some centres undefined), the Potency result in assay [1] and in assay [2] was “inactive” each time. For the same compound, the outcome in assay [3] is “inactive [at 11.6 µM]”. For the same compound, in assay [4], the activity change, negative = thiol reactive is 40% [at 11.5 µM]. Further, the activity, negative = inhibition in assay [5] was -0.78% [at 11.6 µM].
Take `CCCN1CCC[C@@H](c2cccc(S(C)(=O)=O)c2)C1`: the Potency result in assay [1], in assay [2], in assay [3], in assay [4], in assay [5] and in assay [6] was “inactive” throughout.
On to `C=CC(C)(CCC=C(C)C)O[C@@H]1O[C@H](CO)[C@@H](O)[C@H](O)[C@H]1O` (some centres undefined), for which the Potency result in assay [1], in assay [2], in assay [3], in assay [4] and in assay [5] was “inactive” each time.
In the case of `C[C@@H]1O[C@@H](O[C@H]2[C@H](OC(=O)[C@]34CCC(C)(C)C[C@H]3C3=CCC5[C@@]6(C)C[C@@H](O)[C@@H](O[C@@H]7O[C@H](CO)[C@@H](O)[C@H](O)[C@H]7O)[C@@](C)(CO)C6[C@H](O)C[C@@]5(C)[C@]3(C)CC4)OC[C@H](O)[C@@H]2O)[C@H](O)[C@H](O[C@@H]2OC[C@](O)(CO)[C@H]2O)[C@H]1O[C@@H]1OC[C@@H](O)[C@H](O[C@H]2O[C@H](C)[C@@H](O)[C@H](O)[C@@H]2O)[C@H]1O` (some centres undefined), the Potency entry in assay [1] and in assay [2] was “inactive” in each case. Further, in assay [3], the activity change, negative = inhibition is 1.3% [at 11.6 µM]. Also, the activity change, negative = thiol reactive in assay [4] was 412% [at 11.5 µM]. Further, the activity, negative = inhibition in assay [5] was 0% [at 11.6 µM].
Take `CC1(C)C[C@@H]2[C@H](C1)[C@@]1(C)C[C@]13C(O)OC[C@]3(O)[C@H]2O` (some centres undefined): the Potency result in assay [1], in assay [2], in assay [3], in assay [4], in assay [5] and in assay [6] was “inactive” throughout.
Turning to `C/C=C(\C)C(=O)O[C@H]1C=CC(=O)O[C@H]1/C=C/[C@H](O)[C@@H](C)O`, the Potency result in assay [1], in assay [2], in assay [3], in assay [4], in assay [5] and in assay [6] was “inactive” throughout.
